Compound activity as filed in PubChem BioAssay.
TRPM1 prom inh – inhibitors of MITF-dependent TRPM1 promoter reporter, primary screen, cell-based, SK-MEL-5, single point, luciferase. actives 0.83% (n = 330,000). inhibition, % at 12.5 µM. SK-MEL-5 TRPM1 promoter luciferase, 24 h;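 active means mean inhibition across replicates of 60% or more, whatever share of single replicates reaches that level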
CF NFkB inh – inhibitors of PAF-induced NF-kB signaling, primary screen, cell-based, GFP fluorescence, uHTS; inhibition, % at 5 µM; actives 0.86% (n = 360,000); KKLEB NF-kB-GFP reporter, GFP fluorescence overnight; AID 588850, 2011;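 active means at least 50% inhibition at 5 µM, scaled per plate between neutral and stimulator controls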;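 further: PAF is a Pseudomonas aeruginosa culture filtrate used as stimulus; plate controls were PAF-stimulated DMSO wells for no effect and unstimulated DMSO wells for full effect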
Shn3 inh set2 – reduction of Shn3 3'UTR firefly luciferase signal, primary screen, Schnurri-3 inhibitor project, cell-based, Clone20 osteoblasts, set 2; Clone20 osteoblast Shn3 3'UTR firefly luciferase, 24 h; inhibition, % at 12.5 µM; actives 0.52% (n = 360,000); AID 588674, 2011;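 active means mean inhibition of at least 75% with every replicate also reaching 75%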;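 further: 0% = median of neutral control wells and 100% = pilot-screen positive control compound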
KKLEB cytotox – cytotoxicity in KKLEB CF airway cells, primary screen, cytotoxicity control for CF NF-kB inhibitor project, cell-based, uHTS, fluorescence assay plates. actives 0.36% (n = 360,000). KKLEB CF airway cells viability, ATPlite luminescence, overnight; active compounds read low; cells stimulated with P. aeruginosa culture filtrate. activity change (cytotoxicity), % at 5 µM. AID 602141, 2011;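 active means corrected activity change at or below -50% at 5 µM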
HIF-2a inh – HIF-2a reporter inhibitors, primary screen, luminescence, 786-0 RCC cells; actives 0.72% (n = 360,000); 786-0 RCC cells HIF-2a reporter, luciferase luminescence, overnight; inhibition, % at 18.8 µM; AID 624352, 2012;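 active means inhibition of the luminescence signal of 40% or more relative to plate controls, in a single-dose primary screen at 18.75 µM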
Peg3 prom inh – Peg3 promoter-driven luciferase inhibitors, primary screen, cell-based, HeLa, luciferase luminescence; HeLa PEG-Prom luciferase reporter, overnight; inhibition, % at 20 µM; actives 1.7% (n = 360,000); AID 588405, 2011;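 active means inhibition of at least 50% at 20 µM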
CF NFkB conf – inhibitors of PAF-induced NF-kB signaling, retest, confirmation, cell-based, GFP fluorescence, single concentration; shares compounds with CF NFkB inh; KKLEB CF airway cells, overnight; inhibition, % at 5 µM; actives 64% (n = 1,300); in the data active means inhibition above about 40%;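 further: stimulus PAF is a Pseudomonas aeruginosa filtrate and not platelet activating factor; plate controls were DMSO wells with stimulus for no effect and unstimulated DMSO wells for full effect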
Mdm2-MdmX confirm – retested Mdm2-MdmX interaction blockers, confirmation, cell-based, luminescence, single concentration, set 2 | inhibition, % at 8 µM | actives 99% (n = 740) | shares compounds with HIF-2a inh | SaOS-2 split-luciferase Mdm2/MdmX complementation;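 active means mean inhibition of the luminescence signal across two replicates at or above 26 percent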
Target sequence (O15151 whole entry, looked up): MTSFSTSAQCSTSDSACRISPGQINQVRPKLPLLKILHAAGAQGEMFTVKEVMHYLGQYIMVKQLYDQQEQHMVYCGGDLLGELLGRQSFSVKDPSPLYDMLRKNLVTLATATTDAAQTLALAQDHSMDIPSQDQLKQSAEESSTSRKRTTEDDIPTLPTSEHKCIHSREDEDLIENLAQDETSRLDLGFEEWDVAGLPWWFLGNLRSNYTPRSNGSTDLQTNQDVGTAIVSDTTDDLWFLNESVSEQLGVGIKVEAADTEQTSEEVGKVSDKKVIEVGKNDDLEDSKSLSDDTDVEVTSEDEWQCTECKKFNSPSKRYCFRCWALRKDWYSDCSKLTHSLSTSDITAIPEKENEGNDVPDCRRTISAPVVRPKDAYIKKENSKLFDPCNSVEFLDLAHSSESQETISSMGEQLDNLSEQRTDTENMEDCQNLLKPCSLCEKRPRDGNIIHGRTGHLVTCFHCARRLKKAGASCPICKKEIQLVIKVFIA
Target sequence (Q00987 whole entry, looked up): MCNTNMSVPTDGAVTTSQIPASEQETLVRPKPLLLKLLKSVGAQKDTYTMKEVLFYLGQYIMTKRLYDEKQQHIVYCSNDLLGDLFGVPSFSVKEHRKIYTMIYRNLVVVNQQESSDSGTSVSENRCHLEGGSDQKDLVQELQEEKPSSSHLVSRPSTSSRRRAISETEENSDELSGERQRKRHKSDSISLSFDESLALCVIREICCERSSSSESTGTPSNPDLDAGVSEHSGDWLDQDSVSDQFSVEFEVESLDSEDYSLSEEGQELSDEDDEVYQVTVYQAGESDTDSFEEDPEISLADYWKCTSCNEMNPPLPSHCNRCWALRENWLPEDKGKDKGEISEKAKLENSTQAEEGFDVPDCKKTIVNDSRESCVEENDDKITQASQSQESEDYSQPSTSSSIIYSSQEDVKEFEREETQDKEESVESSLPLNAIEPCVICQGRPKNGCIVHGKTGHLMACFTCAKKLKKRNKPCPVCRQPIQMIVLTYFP
HIF-2a conf – HIF-2a reporter inhibitor retest, confirmation, luminescence, 786-0 RCC cells | HIF-2a luciferase reporter luminescence, overnight | actives 56% (n = 1,800) | AID 651580, 2012 | shares compounds with HIF-2a inh | inhibition, % at 18.8 µM;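 active means mean inhibition across four replicates of at least 40 percent at the single tested concentration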
HIF-1a counter – HIF-1a luciferase reporter signal reduction – MiaPaCa-2 cells, single concentration, counter-screen for HIF-2a inhibitor project, confirmation; shares compounds with HIF-2a inh; MiaPaCa-2 HIF-1a luciferase reporter, desferoxamine, overnight; inhibition, % at 18.8 µM; actives 72% (n = 1,800);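 active means mean inhibition of the reporter signal across four replicates at the single tested dose of 50% or more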
* = called active by the depositor. Most compounds without a hit are left out; they make up all but 2.7% or so of the library.

What do the screens show for `O=C(NCc1ccccc1)c1nc(S(=O)(=O)Cc2ccccc2)ncc1Cl`?
TRPM1 prom inh: 49; CF NFkB inh: 87*; Shn3 inh set2: 94*; KKLEB cytotox: -30; HIF-2a inh: 85*; Peg3 prom inh: 105*; CF NFkB conf: 66*; HIF-2a conf: 90*; HIF-1a counter: 70*

How did CC1=C(C(=O)OCc2ccc3c(c2)OCO3)C(c2cccc([N+](=O)[O-])c2)NC(=O)N1 (centres undefined) do in these assays?
TRPM1 prom inh: -5; CF NFkB inh: 74*; Shn3 inh set2: 63; KKLEB cytotox: -12; HIF-2a inh: 23; Peg3 prom inh: 41; CF NFkB conf: 68*; Mdm2-MdmX confirm: 74*

How did Cc1ccc(S(=O)(=O)NNC(=O)Nc2ccc([N+](=O)[O-])cc2)c(C)c1 do in these assays?
TRPM1 prom inh: 14; CF NFkB inh: -17; Shn3 inh set2: -7; KKLEB cytotox: -6; HIF-2a inh: 3; Peg3 prom inh: 2

How did COC(=O)N=Nc1c(O)[nH]c2ccc(Br)cc12 do in these assays?
TRPM1 prom inh: 10; CF NFkB inh: -53; Shn3 inh set2: -5; KKLEB cytotox: 20; HIF-2a inh: -19; Peg3 prom inh: -2

What do the screens show for `COc1ccc(-c2cnc3c(NC=O)cc(-c4ccc(C(=O)N5CCOCC5)cc4)cn23)cc1OC`?
CF NFkB inh: 57*; Shn3 inh set2: -2; KKLEB cytotox: -35; HIF-2a inh: 41*; Peg3 prom inh: 35; CF NFkB conf: 63*; HIF-2a conf: 45*; HIF-1a counter: 69*

How did Cc1ccc(Cc2cnc(NC(=O)/C(C#N)=C/c3ccc(-c4ccccc4[N+](=O)[O-])o3)s2)cc1 do in these assays?
TRPM1 prom inh: 3; CF NFkB inh: 52*; Shn3 inh set2: 18; KKLEB cytotox: -50; HIF-2a inh: 10; Peg3 prom inh: 36; CF NFkB conf: -2

How did CC1CC(C)(C)NC2(CCCC2)N1 (centres undefined) do in these assays?
TRPM1 prom inh: 3; CF NFkB inh: 20; Shn3 inh set2: -5; KKLEB cytotox: -5; HIF-2a inh: 1; Peg3 prom inh: 6

Results for COc1cccc(CNC(=O)CCc2nc3cc(S(=O)(=O)N4CCOCC4)ccc3n2C)c1 ?
TRPM1 prom inh: 6; CF NFkB inh: 0; Shn3 inh set2: -19; KKLEB cytotox: 14; HIF-2a inh: -40; Peg3 prom inh: -11

Results for NC(N)=NN=C(c1ccc(F)cc1)c1ccc(C(F)(F)F)cc1 ?
TRPM1 prom inh: 103*; CF NFkB inh: 72*; Shn3 inh set2: -11; KKLEB cytotox: -21; HIF-2a inh: 41*; Peg3 prom inh: 99*; CF NFkB conf: 81*; HIF-2a conf: 34; HIF-1a counter: 86*
